FBW7 act – human FBW7 E3 ligase activation, primary screen; Q969H0; actives 0.13% (n = 650,000); AlphaScreen FBW7–phospho-cyclin E peptide binding, activator screen; normalized activity (activation), % at 26.1 µM; in the data active = normalized activity above about 1.9%;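 also: purified mutant Fbw7 with reduced substrate affinity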
Target sequence (Q969H0 whole entry, looked up): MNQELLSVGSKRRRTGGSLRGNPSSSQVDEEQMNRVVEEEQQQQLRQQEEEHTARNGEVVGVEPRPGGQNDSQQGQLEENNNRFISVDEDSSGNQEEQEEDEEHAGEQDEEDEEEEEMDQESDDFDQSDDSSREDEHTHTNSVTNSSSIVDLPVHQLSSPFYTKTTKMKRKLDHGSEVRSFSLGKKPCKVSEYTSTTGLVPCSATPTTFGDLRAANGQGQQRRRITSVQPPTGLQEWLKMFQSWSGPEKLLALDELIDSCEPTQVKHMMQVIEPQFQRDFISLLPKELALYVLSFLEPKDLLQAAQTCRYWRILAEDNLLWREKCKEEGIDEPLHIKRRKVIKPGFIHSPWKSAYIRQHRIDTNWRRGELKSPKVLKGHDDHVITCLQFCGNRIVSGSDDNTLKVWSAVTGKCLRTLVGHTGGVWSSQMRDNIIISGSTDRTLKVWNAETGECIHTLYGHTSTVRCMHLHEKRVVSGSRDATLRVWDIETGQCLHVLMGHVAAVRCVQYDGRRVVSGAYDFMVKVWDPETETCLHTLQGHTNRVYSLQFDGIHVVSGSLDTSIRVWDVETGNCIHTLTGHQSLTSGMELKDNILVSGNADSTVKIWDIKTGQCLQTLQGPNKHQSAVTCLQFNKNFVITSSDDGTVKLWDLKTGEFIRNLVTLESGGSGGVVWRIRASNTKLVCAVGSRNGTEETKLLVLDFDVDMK
TEAD-YAP inh – TEAD-YAP interaction inhibition. inhibition, % at 9.12 µM. HEK-TIYL cells, TEAD-Gal4/YAP UAS-luciferase luminescence. AID 1259422. actives 1.4% (n = 640,000); in the data active = inhibition above about 32%
MITF inh – human MITF inhibition, primary screen; inhibition, % at 2.6 µM; AlphaScreen MITF homodimerization, bead proximity signal; actives 0.91% (n = 650,000); in the data active = inhibition above about 50%
GPR151 ag – human GPR151 activation; Q8TDV0; PathHunter beta-arrestin GPR151 cells, luminescence; activation, % at 11.2 µM; actives 1% (n = 650,000); AID 1508602; in the data active = activation above about 4.9%
Large screens that a line does not name were inactive; ! = not active in a repeat. A selection: hits, their analogues and other compounds. The true share with any hit is near 3.4%.

CCOc1cc(-c2nnc(SCC(=O)NCc3ccccc3)nc2-c2ccc(OC)c(OCC)c2)ccc1OC	TEAD-YAP inh 52
Cc1cc(C2C(C#N)=C(N)N(N(C)C)C3=C2C(=O)CC(c2ccccc2)C3)c(C)s1 (stereo not given)	TEAD-YAP inh 55.4
O=C1N/C(=N\N=C/c2ccc([N+](=O)[O-])cc2)SC1Cc1cccc([N+](=O)[O-])c1 (stereo not given)	none
CCNc1nc2c(c(=O)n(C)c(=O)n2C)n1Cc1cccc(C)c1	TEAD-YAP inh 44.3
Cc1nc(C)c(C(=O)Nc2ccc(C(N)=O)cc2)o1	none
C[C@]12CCCCC1CCC1C2CC[C@]2(C)C(N)CCC12 (stereo not given in full)	none
O=C(NC(=S)Nc1ccc(Cc2ccncc2)cc1)c1ccc(Cl)cc1Cl	none
CC(C)CNC(=O)c1ccc2c(c1)CC(c1nc3ccc(-c4ccnc(N)n4)cc3[nH]1)CO2 (stereo not given)	FBW7 act 2.3
CCc1cc2cc3c(cc2nc1SCC(=O)NC(C)(C)C)OCO3	TEAD-YAP inh 38
C=CCc1ccccc1OCCOc1c(Br)cc(/C=C2/C(=N)N3N=C(CCC)SC3=NC2=O)cc1OC	none
COc1ccc(C(=O)OCC(=O)c2ccc([N+](=O)[O-])cc2)cc1	none
CCOC(=O)c1ccc(NC(=O)c2sc(NC(=O)c3cc(OC)c(OC)c(OC)c3)c(C(=O)OCC)c2C)cc1	none
CC1=C(C(=O)Nc2ccc(C)cn2)C(c2ccsc2)C2=C(CC(C)(C)CC2=O)N1 (stereo not given)	TEAD-YAP inh 55
CC(=O)N(/N=C1\Sc2ccccc2C1=O)c1ccccc1Cl	TEAD-YAP inh 90.9
CCOc1ccc(-c2cc(C(=O)N/N=C(\C)c3cccc(OC)c3)[nH]n2)cc1	TEAD-YAP inh 52
NNC(=O)CNc1c(-c2ccsc2)nc2ccccn12	TEAD-YAP inh 52
O=C(CN1Cc2ccccc2OC(c2ccsc2)C1)NCc1nc(-c2ccccc2)no1 (stereo not given)	none
CN(C)c1ccc(-c2nc3ccccc3[nH]2)cc1	TEAD-YAP inh 95.7
COc1ccc(C(C)C)cc1-c1cnc2ccc(NCc3ccco3)nn12	TEAD-YAP inh 59
COc1ccc(NC(=O)/C(C#N)=C/c2ccccc2OC(C)C)cc1	TEAD-YAP inh 51
Cc1ccc(-n2cc(-c3ccccc3)c3c(NCc4ccccc4)ncnc32)cc1	none
COc1ccc(-c2cc3nccc(C4CCCNC4)n3n2)cc1OC (stereo not given)	none
COCCOC(=O)C1=C(C)NC2=C(C(=O)CC(c3cccs3)C2)C1c1ccc(F)cc1 (stereo not given)	TEAD-YAP inh 36!
CC(C)(C)C(=O)N1CCc2cc(S(C)(=O)=O)ccc21	none
OCCNc1nc(-c2cccs2)nc2c1ncn2-c1ccsc1	TEAD-YAP inh 67
O=C(Nc1cccc(-c2nc3ccccc3s2)c1)c1cc([N+](=O)[O-])ccc1Cl	TEAD-YAP inh 36
O=C(CCCOc1ccccc1)Nc1ccc(S(=O)(=O)Nc2ncccn2)cc1	none
Cc1nc(C)c(NC(=O)NC2CCCCC2)cc1NC(=O)NC1CCCCC1	none
Cc1nnc2c(N3CCN(c4ccc([N+](=O)[O-])cc4)CC3)nc3ccccc3n12	none
CCN1/C(=C/c2ccc3cc(OC)ccc3[n+]2CC)Sc2ccc(Cl)cc21	TEAD-YAP inh 77
O=C1NC(=S)N/C1=C/c1ccc(-c2cccc(Cl)c2)o1	none
c1n[nH]c(-c2ccc3cnc(Nc4ccc(-n5cnc(N6CCOCC6)n5)cc4)nc3c2)n1	TEAD-YAP inh 65.2
COCc1cc(CN2CCN(C)CC2)c(O)c2ncccc12	MITF inh 101.1
Cc1ccc(CN(CC(=O)O)Cc2cn(-c3ccccc3)nc2-c2cccs2)cc1	TEAD-YAP inh 59.6
Fc1ccc(C2Nc3ccc(Br)cc3C(c3ccccc3)O2)cc1 (stereo not given)	none
CN(C)CCOC(=O)/C(=C\c1ccccc1)NC(=O)c1ccccc1	none
CCN1C(=O)/C(=C\c2ccc(Br)o2)SC1=S	none
c1ccc2c(OCCCN3CCNCC3)cccc2c1	none
CCC1CCCCN1C(=O)CSc1nnc(-c2cccnc2)n1Cc1ccccc1 (stereo not given)	none
COc1ccc(-c2nc3ncnc(Nc4ccc(NC(C)=O)cc4)c3[nH]2)cn1	none
Fc1cc(-c2ccnc(Nc3cccc(CN4CCOCC4)c3)n2)cc(N2CCOCC2)c1	TEAD-YAP inh 53
CS(=O)(=O)Oc1ccc(Br)cc1/C=C1\SC(=S)NC1=O	none
O=C(Nc1cccc(-c2nc3ccccc3s2)c1)c1ccccc1[N+](=O)[O-]	none
CC(=O)Nc1ccc(CN2CCC(CO)(CC3CCCCO3)CC2)cc1 (stereo not given)	none
CC(C)n1cnc2c(NCc3ccccc3)nc(-c3ccc(C(=O)NC4CC4)cc3)nc21	none
COC(=O)C1=C(C)NC2=C(C(=O)CC(c3cccs3)C2)C1c1cccs1 (stereo not given)	none
O=C(NCc1ccccn1)c1cc(Cl)ccc1[N+](=O)[O-]	none
O=C(CSc1ncn[nH]1)Nc1ccc(-c2nc3ccccc3s2)cc1	TEAD-YAP inh 52.5
COc1cc(N2CCOCC2)ccc1Nc1cc(Nc2ccccc2C(=O)N(C)C)c(C(F)(F)F)cn1	none
COCc1cc(CN(C)C2CCCCC2)c(O)c2ncccc12	TEAD-YAP inh 74, MITF inh 67
CC(C)c1ccc2nc(SCC(=O)N3CCOCC3)c(C#N)cc2c1	TEAD-YAP inh 36
O=C1N[C@@H](Cc2ccc(Cl)cc2)C(=O)N2CCN(C(=O)c3cc(F)c(F)cc3F)C[C@H]12	none
Cc1c(C(=O)N2CCN(c3ccccn3)CC2)sc2ncnc(N3CCC(C)CC3)c12	none
N#Cc1c(SCc2ccccc2)nc2c(c1-c1ccccc1)CC/C2=C\c1ccccc1	none
Cc1cccc(C(=O)Nc2snc(Cl)c2C#N)c1	TEAD-YAP inh 39
CCS(=O)(=O)N1CCN(Cc2cc(Br)ccc2O)CC1	MITF inh 54
COc1ccc(/C=C(\NC(=O)c2ccc(OC)cc2)C(=O)NC(C)C(=O)O)cc1 (stereo not given)	none
CCOC(=O)CN1C(=O)S/C(=C/c2ccc(Cl)cc2)C1=O	none
CC(C)(C)c1ccc(-c2nc(-c3ccccn3)no2)cc1	TEAD-YAP inh 96.2
COC(=O)C1CC(=O)N(CCC(C)C)C12CCN(Cc1ccncc1)CC2 (stereo not given)	none
CCOC(=O)c1c(N)sc(C(=O)Nc2ccccc2C(F)(F)F)c1C	none
CCn1c2ccccc2c2cc(CN3CCN(C(=O)c4ccc(OC)c(OC)c4)CC3)ccc21	none
COC(=O)c1ccc(N2N=C(C)/C(=C/c3ccc(N(C)C)cc3)C2=O)cc1	none
O=C(Cc1cccc2ccccc12)N/N=C/C=C/c1ccc([N+](=O)[O-])cc1	none
CCOC(=O)C1(CCSC)NC(c2cccs2)C2C(=O)N(CC)C(=O)C21 (stereo not given)	TEAD-YAP inh 32.2
COc1ccc(-c2cncc3ccc(C(=O)NCc4ccccc4OC)nc23)cc1	TEAD-YAP inh 50
c1cc(-c2ccc3cnc(Nc4ccc(-n5cnc(N6CCOCC6)n5)cc4)nc3c2)cs1	none
O=C(N/N=C/c1ccc([N+](=O)[O-])s1)c1ccc(F)cc1	TEAD-YAP inh 45.0
CCCCC(=O)NC(c1ccc(Cl)cc1)c1ccc2cccnc2c1O (stereo not given)	TEAD-YAP inh 84.7
O=C(c1ccc2c(c1)CCO2)N1CCC2(CC1)OCc1cc(Cl)ccc1O2	TEAD-YAP inh 36.5
Nc1ccc(Cl)c(-c2nc3cc(Cl)ccc3o2)c1	none

Compound activity as filed in PubChem.
